Measurements reported in PubChem BioAssay AID1159580 (chemical genetic matrix, 2015).
Where “and” joins values, the source holds several entries; their conditions need not be identical. Identical values can stand only once. The campaign covered roughly 5,500 compounds. About 2,000 (36%) were called active. About 18% were inconclusive and are not listed. No stated cut-off is given here; in the data, active means normalized growth mostly below about 0.91 (no sharp cut-off); inconclusive means no clear call, values can overlap the other calls; inactive means mostly above about 0.92. The list shows a part of the results.

Experiment: chemical genetic growth profiling, strain panel (AID 1159580);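 further: tested at 20 µM; growth read once vehicle control cultures reached saturation at 30 °C; 1 = growth at the plate median or of vehicle wells; lower values mean less growth of the strain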
Details: S. cerevisiae deletion strains, growth OD

Measured: normalized growth

COc1c(CC(=O)c2cc3c(cc2O)OC(C)(C)C(O)C3)ccc2c1C=CC(C)(C)O2 (centres undefined)
active: locus YBR021W, strain FUR4, active compounds read low 0.653 | locus YOR184W, strain ser1, active compounds read low 0.851
inactive: locus YBR229C, strain ROT2, active compounds read low 0.998 | locus YCL029C, strain bik1, active compounds read low 0.975 | locus YDL035C, strain GPR1, active compounds read low 1.01 | locus YDL074C, strain BRE1, active compounds read low 0.926 | locus YDL101C, strain DUN1, active compounds read low 1.01 | locus YDL185W, strain tfp1, active compounds read low 1 | locus YDL192W, strain arf1, active compounds read low 0.96 | locus YDR101C, strain arx1, active compounds read low 0.974 | locus YDR162C, strain NBP2, active compounds read low 1.01 | locus YDR318W, strain mcm21, active compounds read low 0.984 | locus YDR388W, active compounds read low 0.994 | locus YDR502C, strain sam2, active compounds read low 1.01 | locus YEL061C, strain CIN8, active compounds read low 1.01 | locus YER110C, active compounds read low 1.01 | locus YER155C, strain BEM2, active compounds read low 0.989 | locus YER167W, strain BCK2, active compounds read low 1 | locus YGL078C, strain dbp3, active compounds read low 1.01 | locus YGL086W, strain mad1, active compounds read low 0.979 | locus YGL248W, strain PDE1, active compounds read low 1.02 | locus YGR078C, strain PAC10, active compounds read low 1.03 | locus YGR135W, strain pre9, active compounds read low 1.05 | locus YGR252W, strain gcn5, active compounds read low 0.937 | locus YHR030C, strain SLT2, active compounds read low 0.955 | locus YHR079C, strain IRE1 (second series), active compounds read low 1 | locus YHR079C, strain IRE1, active compounds read low 0.958 | locus YHR094C, strain hxt1, active compounds read low 1.01 | locus YHR129C, strain ARP1, active compounds read low 0.997 | locus YHR200W, strain rpn10, active compounds read low 1 | locus YIL066C, strain RNR3, active compounds read low 0.997 | locus YIL073C, strain SPO22, active compounds read low 1.05 | locus YIL125W, strain kgd1, active compounds read low 0.982 | locus YIR030C, strain dcg1, active compounds read low 0.987 | locus YJL095W, strain BCK1, active compounds read low 0.981 and 0.988 | locus YJL134W, strain LCB3, active compounds read low 0.996 | locus YJL168C, strain set2, active compounds read low 1.02 | locus YJL187C, strain SWE1 (second series), active compounds read low 1.02 | locus YJR066W, strain TOR1, active compounds read low 0.935 | locus YKL009W, strain mrt4, active compounds read low 0.992 | locus YKL068W, active compounds read low 1 | locus YKL085W, strain MDH1 (second series), active compounds read low 0.998 | locus YKL085W, strain MDH1, active compounds read low 0.998 | locus YKR001C, strain vps1, active compounds read low 0.961 | locus YLR039C, strain RIC1, active compounds read low 1.08 | locus YLR058C, strain SHM2, active compounds read low 0.999 | locus YLR102C, strain apc9, active compounds read low 0.992 | locus YLR113W, strain HOG1, active compounds read low 0.961 | locus YLR262C, strain YPT6, active compounds read low 1.02 | locus YLR268W, strain sec22, active compounds read low 0.977 | locus YLR371W, strain rom2, active compounds read low 0.998 | locus YLR418C, strain cdc73, active compounds read low 0.938 | locus YML016C, strain PPZ1, active compounds read low 0.999 | locus YML032C, strain rad52, active compounds read low 0.982 | locus YML124C, strain tub3, active compounds read low 0.984 | locus YMR078C, strain ctf18, active compounds read low 1 | locus YMR223W, strain ubp8, active compounds read low 1.01 | locus YMR263W, strain SAP30, active compounds read low 0.996 | locus YMR307W, strain GAS1, active compounds read low 0.807 | locus YNL067W, strain RPL9B, active compounds read low 1.01 | locus YNL128W, strain TEP1, active compounds read low 1.01 | locus YNL153C, strain GIM3, active compounds read low 1.06 | locus YNL183C, strain NPR1, active compounds read low 0.937 | locus YNL233W, strain BNI4, active compounds read low 0.997 | locus YNL250W, strain rad50, active compounds read low 1.06 | locus YNL271C, strain bni1, active compounds read low 0.996 | locus YNL298W, strain CLA4, active compounds read low 0.991 | locus YNL307C, strain MCK1, active compounds read low 0.988 | locus YNR052C, strain pop2, active compounds read low 0.993 | locus YOL012C, strain htz1 1.64 | locus YOL147C, strain pex11, active compounds read low 0.988 | locus YOR061W, strain CKA2, active compounds read low 0.996 | locus YOR069W, strain VPS5, active compounds read low 1 | locus YOR136W, strain idh2, active compounds read low 0.996 | locus YOR144C, strain elg1, active compounds read low 0.995 | locus YOR231W, strain MKK1, active compounds read low 0.951 | locus YOR316C, strain cot1, active compounds read low 0.998 | locus YPL055C, strain LGE1, active compounds read low 0.942 | locus YPL256C, strain CLN2, active compounds read low 0.962 | locus YPR119W, strain clb2, active compounds read low 0.999 | locus YPR141C, strain kar3, active compounds read low 1 | locus YPR163C, strain tif3, active compounds read low 0.988 | locus YPR167C, strain met16, active compounds read low 1 | strain wtn01, active compounds read low 0.972
